Our source for the outcome and AC50 values is PubChem BioAssay (EPA / NIEHS).

Results filed as inconclusive are left out. Where a structure was tested more than once in an assay, its records may differ in their call. Active and inactive are the calls of the source. The calls were made as follows: active = hit-call score of the fitted dose curve at least 0.9, where 1 is the maximum; inconclusive = response in the unintended direction; inactive = score below 0.9.

Assay [1] addresses Estrogen receptor (Homo sapiens) (UniProt P03372). Nature of the assay: OT_ER_ERaERa_0480: Odyssey Thera (OT) 8-hour HEK293T Protein-Complementation Assay for Estrogen Receptor-alpha/-alpha Homodimer (AID 2283351).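 Also: rise in fluorescence from reassembled reporter fragments on ERα LBD homodimer in nucleus or whole cell.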 The gist of the method: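 Measures ERα LBD (aa 310-547) homodimer complementation in stably transfected HEK293T at 8 h post-dose, with fluorescence intensity quantified on a laser scanning cytometer relative to DMSO controls.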

Assay [2] deals with T1, Estrogen receptor (Homo sapiens) + Estrogen receptor beta (Homo sapiens) (UniProt P03372+Q92731). The assay is described as follows: OT_ER_ERaERb_1440: Odyssey Thera (OT) 24-hour HEK293T Protein-Complementation Assay for Estrogen Receptor-alpha/-beta Homodimer (AID 2283356).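 Also: heteromer of ER alpha and ER beta binding domains; hits raise reporter fluorescence and both agonists and antagonists give an increase.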 The gist of the method:
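Heterodimerisation of ERα (aa 310-547) and ERβ (aa 263-489) ligand binding domains was tracked as fluorescence gain in stably transfected HEK293T cells following 24 h dosing, normalised to DMSO controls.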

Assay [3] concerns the target Retinoic acid receptor alpha (Homo sapiens) (UniProt P10276). Nature of the assay: NVS_NR_hRARa_Agonist: NovaScreen (NVS) Nuclear Receptor Binding Assay for human Retinoic Acid Alpha Receptor Agonism (RAR) (AID 2283361). The gist of the method: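 TR-FRET signal, 2 h post-dosing; cell-free extracted protein; DMSO = baseline, positive fitting direction; 25 uM single-point duplicate, then concentration series for actives.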

Assay [4] has as its target human Thyroid Receptor Alpha (TRa), THRA (gene 7067) (UniProt P10827). Nature of the assay: NVS_NR_hTRa_Antagonist: NovaScreen (NVS) Nuclear Receptor Binding Assay for human Thyroid Receptor Alpha Antagonism (TRa) (AID 2283362). The gist of the method: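 Chemicals were first screened in duplicate at 25 uM, then actives were retested in concentration series. Binding to the extracted receptor was measured 1 h after dosing by AlphaLISA chemiluminescence, with decreased signal versus DMSO scored as activity.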

The target of assay [5] is Glucocorticoid receptor (Homo sapiens) (UniProt P04150). Nature of the assay: NVS_NR_hGR: NovaScreen (NVS) Nuclear Receptor Binding Assay for human Glucocorticoid Receptor (GR) (AID 2283363).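 As to AC50: activity is loss of specific radioligand binding signal relative to DMSO.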 The gist of the method:
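Filter scintillation readout of tritiated/iodinated radioligand displaced by test chemical; cell-free extracted protein; 16 h. DMSO = negative control/baseline. Duplicate single-point 25 uM screen, then concentration-response on actives.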

Assay [6] concerns the target Peroxisome proliferator-activated receptor gamma (Homo sapiens) (UniProt P37231). Nature of the assay: NVS_NR_hPPARg: NovaScreen (NVS) Nuclear Receptor Binding Assay for human Peroxisome Proliferator-activated Receptor gamma (PPARg) (AID 2283370). The gist of the method: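 Fluorescence polarization measures competitive binding to extracted PPARg in a cell-free format. Reading is taken at 2 h; activity is signal loss relative to DMSO. Screening at 25 uM in duplicate preceded confirmatory dose series.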

Assay [7] concerns the target T1, Estrogen receptor (Homo sapiens) + Estrogen receptor beta (Homo sapiens). Nature of the assay: OT_ER_ERaERb_0480: Odyssey Thera (OT) 8-hour HEK293T Protein-Complementation Assay for Estrogen Receptor-alpha/-beta Heterodimer (AID 2283352). The gist of the method: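 Increase in mean fluorescence intensity, measured by laser scanning plate cytometry, reported ER-alpha/ER-beta LBD complementation in HEK293T cells after 8 h chemical exposure. DMSO served as baseline; basal signal is low, punctate and cytoplasmic.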

Assay [8] concerns the target Estrogen receptor beta (Homo sapiens) (UniProt Q92731). The assay is described as follows: OT_ER_ERbERb_0480: Odyssey Thera (OT) 8-hour HEK293T Protein-Complementation Assay for Estrogen Receptor-beta/-beta Homodimer (AID 2283357).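 Also: active means signal gain over DMSO baseline.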 The gist of the method:
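Homodimerization of ER-beta LBD measured by protein-fragment complementation in HEK293T; 8 h dosing; fixed, Draq5 counterstain; fluorescence intensity gain over DMSO baseline, positive fitting direction; laser scanning cytometry.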

Assay [9] deals with Nuclear receptor subfamily 1 group I member 2 (Homo sapiens) (UniProt O75469). The assay is described as follows: NVS_NR_hPXR: NovaScreen (NVS) Nuclear Receptor Binding Assay for human Pregnane X Receptor (PXR) (AID 2283365).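 Also: a drop in FRET signal versus DMSO baseline means the compound binds.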 The gist of the method: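 Binding was measured by time-resolved fluorescence resonance energy transfer after a 2 h exposure of extracted human PXR protein without cells. Compounds were first tested at 25 uM in duplicate, with concentration series for actives; DMSO defined baseline.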

In assay [10] the target is human Peroxisome Proliferator-activated Receptor alpha (PPARa), PPARA (gene 5465) (UniProt Q07869). The assay is described as follows: NVS_NR_hPPARa: NovaScreen (NVS) Nuclear Receptor Binding Assay for human Peroxisome Proliferator-activated Receptor alpha (PPARa) (AID 2283359).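 Also: activity means loss of TR-FRET signal versus DMSO baseline.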 The gist of the method:
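TR-FRET signal measured at 1 h post-dosing; loss-of-signal versus DMSO negative control taken as activity. Extracted gene-protein, cell-free format. Initial single-point duplicates at 25 uM, then concentration-response retests.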

Assay [11] addresses Androgen Receptor/SRC-1 Co-activator, AR (gene 367) (UniProt P10275). The assay is described as follows: OT_AR_ARSRC1_0960: Odyssey Thera (OT) 16-hour HEK293T Protein-Complementation Assay for Androgen Receptor/SRC-1 Co-activator (AID 2283353).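 Also: actives raise the signal above DMSO so potency reflects increased AR and SRC-1 complex.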 The gist of the method: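 Sixteen-hour cell assay: Venus halves fused to AR and SRC-1 in HEK293T report binding. Images at 488/635 nm give an N/C ratio in the 488 nm channel over ≥400 cells, analysed as signal increase over DMSO.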

Assay [12] has as its target human Dopamine Transporter (DAT), SLC6A3 (gene 6531) (UniProt Q01959). Nature of the assay: NVS_TR_hDAT: NovaScreen (NVS) Transporter Assay for human Dopamine Transporter (DAT) (AID 2283374).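 Also: activity means loss of bound radioligand signal relative to DMSO.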 The gist of the method: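 hDAT membranes + tritiated/iodinated radioligand, competitive displacement; 1 h; filter scintillation readout. Single conc 25 uM (duplicate), then conc-response for actives. DMSO = negative control.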

Assay [13] addresses Androgen Receptor/SRC-1 Co-activator, AR (gene 367) (UniProt P10275). The assay is described as follows: OT_AR_ARSRC1_0480: Odyssey Thera (OT) 8-hour HEK293T Protein-Complementation Assay for Androgen Receptor/SRC-1 Co-activator (AID 2283354).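 Also: hits raise the complementation signal above DMSO so AC50 marks enhancers.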 The gist of the method:
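Split-Venus PCA, stable HEK293T, AR/SRC-1 fusions; 8 h exposure. Readout: 488nm N/C fluorescence ratio, ≥400 cells/image; fitted upward vs DMSO baseline.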

Glucocorticoid receptor (Homo sapiens), sequence (P04150 whole entry, looked up): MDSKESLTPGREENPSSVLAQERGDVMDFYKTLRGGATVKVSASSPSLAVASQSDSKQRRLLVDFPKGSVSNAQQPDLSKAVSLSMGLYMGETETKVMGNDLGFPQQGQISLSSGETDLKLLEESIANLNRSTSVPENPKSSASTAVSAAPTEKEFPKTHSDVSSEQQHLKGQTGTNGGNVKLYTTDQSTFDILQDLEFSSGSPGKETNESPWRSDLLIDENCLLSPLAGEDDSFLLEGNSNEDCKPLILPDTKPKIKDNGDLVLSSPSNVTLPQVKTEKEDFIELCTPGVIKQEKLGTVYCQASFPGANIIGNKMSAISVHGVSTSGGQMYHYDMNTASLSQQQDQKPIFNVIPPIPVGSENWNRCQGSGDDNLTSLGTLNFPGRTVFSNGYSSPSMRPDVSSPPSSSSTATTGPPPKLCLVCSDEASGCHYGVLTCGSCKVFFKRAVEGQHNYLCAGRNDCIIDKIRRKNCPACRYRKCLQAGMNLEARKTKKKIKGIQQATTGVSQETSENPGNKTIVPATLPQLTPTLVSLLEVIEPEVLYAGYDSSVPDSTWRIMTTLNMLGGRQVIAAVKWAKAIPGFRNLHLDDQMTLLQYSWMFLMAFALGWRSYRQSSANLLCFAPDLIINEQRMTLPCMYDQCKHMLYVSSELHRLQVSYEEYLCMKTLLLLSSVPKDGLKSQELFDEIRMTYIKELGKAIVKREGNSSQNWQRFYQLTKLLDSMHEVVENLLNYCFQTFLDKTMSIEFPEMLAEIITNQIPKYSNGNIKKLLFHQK
Androgen Receptor/SRC-1 Co-activator, AR (gene 367), sequence (P10275 whole entry, looked up, the tested form may be a part): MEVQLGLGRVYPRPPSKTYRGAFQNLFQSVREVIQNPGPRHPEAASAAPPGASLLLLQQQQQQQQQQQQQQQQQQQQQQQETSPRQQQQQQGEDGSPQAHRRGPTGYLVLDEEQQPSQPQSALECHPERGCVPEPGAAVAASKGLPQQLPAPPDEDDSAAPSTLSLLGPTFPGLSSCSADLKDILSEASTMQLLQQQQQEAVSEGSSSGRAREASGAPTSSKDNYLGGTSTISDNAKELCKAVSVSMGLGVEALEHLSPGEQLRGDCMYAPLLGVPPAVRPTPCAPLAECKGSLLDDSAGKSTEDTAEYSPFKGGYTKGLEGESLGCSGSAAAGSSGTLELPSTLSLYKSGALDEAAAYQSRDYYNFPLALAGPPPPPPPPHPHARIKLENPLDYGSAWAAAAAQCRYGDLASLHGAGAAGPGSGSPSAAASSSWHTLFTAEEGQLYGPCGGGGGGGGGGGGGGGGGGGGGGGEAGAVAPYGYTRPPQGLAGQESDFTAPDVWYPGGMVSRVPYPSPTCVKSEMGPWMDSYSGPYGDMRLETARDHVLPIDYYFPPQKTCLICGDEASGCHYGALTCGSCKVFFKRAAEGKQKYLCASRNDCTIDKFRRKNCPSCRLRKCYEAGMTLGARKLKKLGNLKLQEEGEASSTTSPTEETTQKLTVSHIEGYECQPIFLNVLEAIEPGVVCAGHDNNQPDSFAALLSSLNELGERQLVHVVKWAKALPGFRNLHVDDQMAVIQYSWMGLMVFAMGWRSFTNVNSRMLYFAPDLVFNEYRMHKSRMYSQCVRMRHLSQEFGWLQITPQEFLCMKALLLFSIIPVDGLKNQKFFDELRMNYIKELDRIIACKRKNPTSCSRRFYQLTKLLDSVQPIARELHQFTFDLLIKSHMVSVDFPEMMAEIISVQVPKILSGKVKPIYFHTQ
Nuclear receptor subfamily 1 group I member 2 (Homo sapiens), sequence (O75469 whole entry, looked up): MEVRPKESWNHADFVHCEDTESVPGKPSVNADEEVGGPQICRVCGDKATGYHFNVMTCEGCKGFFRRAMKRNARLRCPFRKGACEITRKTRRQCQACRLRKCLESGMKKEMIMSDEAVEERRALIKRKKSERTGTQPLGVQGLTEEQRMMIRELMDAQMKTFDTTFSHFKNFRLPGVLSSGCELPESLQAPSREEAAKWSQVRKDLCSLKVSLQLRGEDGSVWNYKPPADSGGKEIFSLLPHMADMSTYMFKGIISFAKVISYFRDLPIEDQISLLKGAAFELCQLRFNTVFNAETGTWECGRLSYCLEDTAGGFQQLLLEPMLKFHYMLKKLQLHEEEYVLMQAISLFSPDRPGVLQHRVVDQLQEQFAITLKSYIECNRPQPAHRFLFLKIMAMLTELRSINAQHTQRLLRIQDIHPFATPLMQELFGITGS
T1 sequence (P03372 whole entry, looked up, the tested form may be a part): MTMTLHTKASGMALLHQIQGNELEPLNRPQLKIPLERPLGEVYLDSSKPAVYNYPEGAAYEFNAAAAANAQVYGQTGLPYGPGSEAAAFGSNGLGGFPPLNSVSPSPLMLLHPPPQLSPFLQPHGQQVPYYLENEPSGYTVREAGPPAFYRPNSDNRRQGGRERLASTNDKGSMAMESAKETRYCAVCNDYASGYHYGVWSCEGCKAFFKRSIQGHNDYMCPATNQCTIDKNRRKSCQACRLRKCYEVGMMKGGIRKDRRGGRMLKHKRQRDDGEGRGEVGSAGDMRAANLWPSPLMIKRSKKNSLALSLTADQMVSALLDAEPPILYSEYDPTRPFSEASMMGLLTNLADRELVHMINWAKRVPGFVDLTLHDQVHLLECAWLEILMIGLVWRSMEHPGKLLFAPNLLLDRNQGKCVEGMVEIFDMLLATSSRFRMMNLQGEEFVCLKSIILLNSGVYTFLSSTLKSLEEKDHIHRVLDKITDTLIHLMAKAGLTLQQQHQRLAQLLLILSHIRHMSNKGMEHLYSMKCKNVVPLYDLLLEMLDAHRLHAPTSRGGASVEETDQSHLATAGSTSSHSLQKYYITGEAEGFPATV
T1 sequence (Q92731 whole entry, looked up, the tested form may be a part): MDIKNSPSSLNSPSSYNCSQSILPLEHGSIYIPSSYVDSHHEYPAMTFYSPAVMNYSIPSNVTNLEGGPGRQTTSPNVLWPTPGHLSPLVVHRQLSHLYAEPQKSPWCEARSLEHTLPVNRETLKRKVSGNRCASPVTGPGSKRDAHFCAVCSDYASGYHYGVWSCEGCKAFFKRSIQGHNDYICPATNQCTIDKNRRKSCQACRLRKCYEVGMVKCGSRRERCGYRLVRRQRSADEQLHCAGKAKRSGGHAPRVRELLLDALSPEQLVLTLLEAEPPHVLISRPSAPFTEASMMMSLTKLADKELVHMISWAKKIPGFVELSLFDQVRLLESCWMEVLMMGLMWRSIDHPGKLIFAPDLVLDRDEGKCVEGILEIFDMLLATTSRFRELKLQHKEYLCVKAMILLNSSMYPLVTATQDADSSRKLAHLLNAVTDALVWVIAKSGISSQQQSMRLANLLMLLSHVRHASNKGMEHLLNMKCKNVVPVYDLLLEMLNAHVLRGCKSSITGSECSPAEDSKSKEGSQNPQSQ
Estrogen receptor (Homo sapiens), sequence (P03372 whole entry, looked up, the tested form may be a part): as the sequence (P03372 whole entry, looked up, the tested form may be a part) above
Peroxisome proliferator-activated receptor gamma (Homo sapiens), sequence (P37231 whole entry, looked up): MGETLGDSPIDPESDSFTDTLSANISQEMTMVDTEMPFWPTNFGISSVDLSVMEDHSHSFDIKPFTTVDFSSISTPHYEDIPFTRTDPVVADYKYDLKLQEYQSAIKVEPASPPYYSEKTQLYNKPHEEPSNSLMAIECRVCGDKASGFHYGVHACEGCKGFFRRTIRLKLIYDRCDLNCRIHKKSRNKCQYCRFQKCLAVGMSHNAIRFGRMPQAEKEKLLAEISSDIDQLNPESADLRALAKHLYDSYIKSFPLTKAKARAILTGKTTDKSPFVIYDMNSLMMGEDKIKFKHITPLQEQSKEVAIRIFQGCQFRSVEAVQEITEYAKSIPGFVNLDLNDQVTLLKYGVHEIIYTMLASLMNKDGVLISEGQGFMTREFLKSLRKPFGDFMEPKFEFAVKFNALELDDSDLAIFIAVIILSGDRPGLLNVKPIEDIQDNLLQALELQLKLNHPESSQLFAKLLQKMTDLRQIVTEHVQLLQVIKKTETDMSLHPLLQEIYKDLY
Estrogen receptor beta (Homo sapiens), sequence (Q92731 whole entry, looked up, the tested form may be a part): as the sequence (Q92731 whole entry, looked up, the tested form may be a part) above

The AC50 is the midpoint of the concentration-response curve, whichever way the signal moves. In the case of `O=S(=O)(O)c1ccc(N=Nc2c(O)ccc3ccccc23)cc1`, the molecule was classed as inactive in assay [1] and in assay [2]. Further, the concentration at half-maximal activity (AC50) in [3] is 31.9 µM (active); in assay [4], 17.1 µM (active); in assay [5] it was 17.2 µM (active); in [6], 20.7 µM (active).
With `CCCCNS(=O)(=O)c1ccccc1`, the result in assay [1], in assay [7], in [2], in [8] and in [9] was inactive.
In the case of `C[Si](C)(C)N[Si](C)(C)C`, the call in assay [1], in [2] and in [8] was inactive.
For the molecule `C=CCOC(=O)c1ccc(C(=O)OCC=C)c(C(=O)OCC=C)c1`, the outcome in assay [1], in [7], in assay [2], in [8] and in assay [6] was inactive.
On to `O=C(O)C1CCC(C(=O)O)CC1` (centres undefined), for which the molecule was called inactive in [1], in [2] and in [8].
On to `COc1ccc(-c2coc3cc(O)cc(O)c3c2=O)cc1`, for which the AC50 in assay [1] is 12.3 µM (active); in [7] it was 2.91 µM (active); in assay [2], 5.37 µM (active); in assay [8], 2.05 µM (active). In addition, the molecule was classed as inactive in [9].
Take `CC(C)(C)C1CCC(=O)CC1`: the molecule was classed as inactive in assay [1], in [7], in [2], in [8] and in assay [9].
Regarding `CC(CCC(=O)O)(c1ccc(O)cc1)c1ccc(O)cc1`, the outcome in assay [1] and in assay [9] was inactive. The AC50 in assay [7] is 39.1 µM (active); in [2], 60.1 µM (active); in [8], 31.8 µM (active).
As to `CCCCCCCOC(=O)c1ccc(O)cc1`, the concentration at half-maximal activity (AC50) in [1] is 12.3 µM (active); in [7], 5.32 µM (active); in assay [2] it was 12.2 µM (active); in assay [8] it was 2.68 µM (active); in [5] it was 7.77 µM (active); in assay [6] it was 12.3 µM (active). Also, the molecule was called inactive in assay [10].
With `COC(=O)c1ccccc1C`, the call in [1], in assay [7], in assay [2] and in assay [9] was inactive.
Consider `CCCCCC[C@@H](O)C/C=C\CCCCCCCC(=O)OCC(O)CO` (some centres undefined), for which the result in assay [1], in assay [11] and in [6] was inactive. Moreover, the AC50 in [10] was 15.5 µM (active).
In the case of `CCCCCCOC(=O)CCCCC(=O)OCCCCCC`, the result in assay [1], in assay [7], in assay [2], in assay [8], in assay [6] and in assay [12] was inactive.
Regarding `CCCCC(=O)O`, the molecule was called inactive in assay [1], in [7], in assay [2] and in assay [5]. Further, in [5], the AC50 is 8.11 µM (active).
`O=C(OCc1ccccc1)c1ccc(O)cc1`: the concentration at half-maximal activity (AC50) in assay [1] was 18.9 µM (active); in [7] it was 4.92 µM (active); in assay [2], 33.6 µM (active); in [8], 3.98 µM (active); in [6] it was 10.4 µM (active). In addition, the result in [6] was inactive.
With `CCc1cccc(C)c1N`, the outcome in assay [1], in [11], in assay [13], in assay [9] and in assay [6] was inactive.
